Over roughly 35,000 sequences, “fluorescence intensity (a.u.)” has its median near 10,000; the highest 2% begin near 52,000. This is one part of a sample in which the highest values are shown more often than they occur.

Here are results for 43 sequences from publication PMC7819943, “Rice protein-binding microarrays: a tool to detect cis-acting elements near promoter regions in rice”.

In this assay the target is T1, OsWOX13 (Oryza sativa, UniProt Q5QMM3 1-267).
T1 sequence: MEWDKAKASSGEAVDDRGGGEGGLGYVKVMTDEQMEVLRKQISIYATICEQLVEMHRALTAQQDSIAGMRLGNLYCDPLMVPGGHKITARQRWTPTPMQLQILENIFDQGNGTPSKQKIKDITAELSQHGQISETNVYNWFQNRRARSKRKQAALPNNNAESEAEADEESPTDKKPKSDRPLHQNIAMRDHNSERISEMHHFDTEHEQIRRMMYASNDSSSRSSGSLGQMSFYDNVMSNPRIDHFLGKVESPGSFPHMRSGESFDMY
The experiment in a line: protein-binding microarray (RPBM); PBS, 2% BSA, 51.3 ng/ul salmon testes DNA, 50 uM zinc acetate, 200 nM TF, 25 C, 1 h; high values mean tight binding. The settings on record: protein: recombinant; tags: N-terminal polyhistidine and DsRed monomer fusion (pET32a); label: CyDye5-dUTP incorporated in the synthesized complementary strand; 3' TTTTT single-stranded linker to array surface; dsDNA, one strand shown. An outline of the steps: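 Binding signal is defined as the fluorescence intensity of each feature in arbitrary units, read on an Axon 4000B scanner. Transcription factors with N-terminal polyhistidine and DsRed fusions came from E. coli BL21-CodonPlus and were purified on Ni–NTA. They were incubated at 200 nM for 1 h at 25 °C on a custom Agilent array that had been made double-stranded with Cy5-dUTP, with 50 µM zinc acetate present, and the array was washed.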
“ACCCACCCTTCAATTAGCCTGTGAATTACTACTTTCTAATCGGAGTCACCTAGTGCAG”: the binding signal was 7460 fluorescence intensity (a.u.). Then “AATCATTTAAAACATTGATTTTATTTGACGATAAAACTAGCGGAGTCACCTAGTGCAG”, with 4690 fluorescence intensity (a.u.); and “TAAATTGACAAATTCAACCTAGGCCTGGACTTATTTGGCGCGGAGTCACCTAGTGCAG”, with 57500 fluorescence intensity (a.u.); and “TATTAAGAATTAGATTAGGATTAGGATTGTGTCAATGTTCCGGAGTCACCTAGTGCAG”, with 4860 fluorescence intensity (a.u.). The figure for “ATGTTCTTAGATTGATTAAGATTGTCAATTGATTACTCCACGGAGTCACCTAGTGCAG” is 60500 fluorescence intensity (a.u.). Consider “TAATTGATGTAATTTAAATTATTCTTGGTCTTAGTGTATACGGAGTCACCTAGTGCAG”, for which the binding signal is 54800 fluorescence intensity (a.u.). Then “GTAGTTCTTGATGTATTTCAATTAGAACCTTAATTTTCCACGGAGTCACCTAGTGCAG”, with 3390 fluorescence intensity (a.u.); and “CTTATTAGCACATGATTAATTAATTATTAACTATTATAAACGGAGTCACCTAGTGCAG”, with 19500 fluorescence intensity (a.u.). The figure for “ATATAGTTACCAAAATTTGACAGCAAACTAAATGTAGCCACGGAGTCACCTAGTGCAG” is 7890 fluorescence intensity (a.u.); for “CCCAATTGGTGATTAGATAATCCTGTCACTTTCTTCAAGTCGGAGTCACCTAGTGCAG” it is 54100 fluorescence intensity (a.u.).

In the case of “TCATAACTAATATTTAAATGGTATTTGAACATCCCATGGACGGAGTCACCTAGTGCAG”, the binding signal is 9720 fluorescence intensity (a.u.). For “TTATAACACAAATAATATAATAGATATATAGACTGTTGTCCGGAGTCACCTAGTGCAG”, the binding signal is 3650 fluorescence intensity (a.u.). The figure for “TTAATTAATTGATCACTTCCAAATCATGTAGCAGTACTGTCGGAGTCACCTAGTGCAG” is 65400 fluorescence intensity (a.u.); for “AGTGATTAGTGAAGCAAAGGAAGACGACGAGTGACACGAGCGGAGTCACCTAGTGCAG” it is 21900 fluorescence intensity (a.u.).

With “TTTACTCATGATTACGCTAATTATTCCACTCAATTCTCACCGGAGTCACCTAGTGCAG”, the binding signal was 26100 fluorescence intensity (a.u.).

As to “TTTAAGATCATGATTAACATGACATTGAAGCATTACCACGCGGAGTCACCTAGTGCAG”, the binding signal was 5610 fluorescence intensity (a.u.).

With “GAAATAATTAATTAATTTAATTAATTGATTGACACAAGTACGGAGTCACCTAGTGCAG”, the binding signal was 65000 fluorescence intensity (a.u.). Then “TCCCATTGATTTGATCCAGCTAATTAATTAATTCGATCCACGGAGTCACCTAGTGCAG”, with 49900 fluorescence intensity (a.u.); and “TTGCTAATGATGAATTAATTAGGCTTAATAAATTCGTCTCCGGAGTCACCTAGTGCAG”, with 28300 fluorescence intensity (a.u.). For the sequence “GCTGCTCGGATTTGATTGATTGATTGATTGGCGGGTGGTCCGGAGTCACCTAGTGCAG”, the binding signal was 64500 fluorescence intensity (a.u.).

Regarding “TTATTTGTGGCTTGAAGATTGACAGCTTTTGTTGATTGCTCGGAGTCACCTAGTGCAG”, the binding signal is 9340 fluorescence intensity (a.u.). Consider “CATAAATTTTCCGTGCCAACTTTGATCATCCGTTTTATTTCGGAGTCACCTAGTGCAG”, for which the binding signal was 5660 fluorescence intensity (a.u.).

For “GACTTGATTTACAGATTTATTGACAGAGTTTTGCTAAGCTCGGAGTCACCTAGTGCAG”, the binding signal is 56600 fluorescence intensity (a.u.).

In the case of “TTATATTAATTGATGGTCATTATTGTTGGAGATTATATTGCGGAGTCACCTAGTGCAG”, the binding signal is 60800 fluorescence intensity (a.u.). In the case of “AGAAATTGTGTGATTTATTGTAGTGTGTAGAAATTTATAGCGGAGTCACCTAGTGCAG”, the binding signal is 11700 fluorescence intensity (a.u.). Then “CTTGTCAATCTACAGAGAGTCCACGAGTTAGTAGTATGTGCGGAGTCACCTAGTGCAG”, with 8690 fluorescence intensity (a.u.); and “AAAATATCAATTGGCCATAATCATTGTAAGCACTATACAGCGGAGTCACCTAGTGCAG”, with 7780 fluorescence intensity (a.u.).

“TTGACAGTTAATCCTAGGTCTATCTATCGCACTGAGTTTGCGGAGTCACCTAGTGCAG”: the binding signal is 12400 fluorescence intensity (a.u.). “CACAATCACGAATTGAAGAAAGTCCTTCATTTCACATCAACGGAGTCACCTAGTGCAG”: the binding signal was 3660 fluorescence intensity (a.u.). Turning to “CAAAAGTGTTCAATCAAATATGAAAATGAGTATAATGCAACGGAGTCACCTAGTGCAG”, the binding signal was 6990 fluorescence intensity (a.u.). The figure for “TAATAATAATAATAATGCAAATTACCAAAATATAAGCCCACGGAGTCACCTAGTGCAG” is 6280 fluorescence intensity (a.u.); for “ATATAAATTTGGAACAAATTCAACATCATGTTATCCTAGGCGGAGTCACCTAGTGCAG” it is 4060 fluorescence intensity (a.u.); for “TTTAGGATTGAAGTAAACTGTAAACTATATGTCTGACCGCCGGAGTCACCTAGTGCAG” it is 16600 fluorescence intensity (a.u.). Consider “TGATTAACAGCAACCATAGACGGGACAGGCCAGCCCACCACGGAGTCACCTAGTGCAG”, for which the binding signal was 3260 fluorescence intensity (a.u.). With “ATATATAATCATTGATCTTAATTATTGAGTGTCAGTAGTACGGAGTCACCTAGTGCAG”, the binding signal is 24400 fluorescence intensity (a.u.). The figure for “ATGTTGATTGTCTAAAATCACAGATTTAGCACATTATCGACGGAGTCACCTAGTGCAG” is 29800 fluorescence intensity (a.u.). For “TTATGGCTAATCATGAACTAATTAGACTCAAAAGATTCGTCGGAGTCACCTAGTGCAG”, the binding signal is 23700 fluorescence intensity (a.u.).

In the case of “TTAAATTTTCTATATAAATCTATTCAAATCTGCATAAATGCGGAGTCACCTAGTGCAG”, the binding signal is 3870 fluorescence intensity (a.u.). For the sequence “GCCACTAAATTAATCCGGTGATTGATCATGTGTGGAAGCACGGAGTCACCTAGTGCAG”, the binding signal is 54200 fluorescence intensity (a.u.).

Regarding “TTTGGATTGGCCAGAACAAGATATACTTTCGAATCTTTTGCGGAGTCACCTAGTGCAG”, the binding signal is 11300 fluorescence intensity (a.u.). On to “GTACTTGATAGTTCAGTGATAAGGGGTGTGATTTCAACCCCGGAGTCACCTAGTGCAG”, for which the binding signal was 4490 fluorescence intensity (a.u.). In the case of “CCAATTGACTATATATAACATAGTACTTGCTAGCTTAATTCGGAGTCACCTAGTGCAG”, the binding signal was 3640 fluorescence intensity (a.u.). On to “TGAAAATTTTGTCGGAAATTTATCAGTGTATCAACTGTCTCGGAGTCACCTAGTGCAG”, for which the binding signal was 6470 fluorescence intensity (a.u.).
